Hits are enriched below; roughly 2.8% of the tested compounds scored in any of these assays.
PP5 primary: inhibitors of human protein phosphatase 5 (PP5). AID 1987. 320,000 tested, 0.18% active. purified PP5c, OMFP substrate fluorescence. inhibition, % at 6.7 µM;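 active means inhibition above the campaign's mean inhibition across all tested compounds plus 3 SD, cut at about 9.5% in these data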;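 further: 0% = DMSO only and 100% = 100 µM cantharidin control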
Target sequence (P53041 whole entry, looked up): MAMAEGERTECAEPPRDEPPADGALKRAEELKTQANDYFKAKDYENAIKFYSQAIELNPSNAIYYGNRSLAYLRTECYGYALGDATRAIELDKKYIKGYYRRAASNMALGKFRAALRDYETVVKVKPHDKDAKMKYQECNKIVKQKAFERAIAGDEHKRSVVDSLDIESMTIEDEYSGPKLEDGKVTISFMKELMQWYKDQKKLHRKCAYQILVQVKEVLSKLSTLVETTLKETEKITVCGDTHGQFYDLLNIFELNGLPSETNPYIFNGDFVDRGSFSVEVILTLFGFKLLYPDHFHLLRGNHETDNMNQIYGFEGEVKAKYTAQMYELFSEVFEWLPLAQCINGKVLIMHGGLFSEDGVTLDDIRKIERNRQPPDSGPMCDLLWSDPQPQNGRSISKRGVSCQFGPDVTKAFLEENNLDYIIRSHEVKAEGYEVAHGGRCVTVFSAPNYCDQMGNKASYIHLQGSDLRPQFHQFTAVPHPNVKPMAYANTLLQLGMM
PP1 counter: PP1-alpha (human) inhibition in PP5 counter-screen | P62136 | purified PP1alpha, OMFP fluorescence | 320,000 tested, 0.9% active | inhibition, % at 6.7 µM | AID 2235;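 active means inhibition above the mean inhibition of all tested compounds plus 3 SD, computed separately for each screening campaign, cut at about 15% in these data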
KLK7 zymogen act: activates the human kallikrein-7 zymogen; purified proKLK7, EDANS-DABCYL substrate fluorescence; 100% is mature enzyme control, 0% vehicle; 370,000 tested, 0.9% active; activation, % at 7 µM; P49862;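 active means activation above the mean of all tested compounds plus 3 SD, computed per campaign excluding outliers beyond control limits, cut at about 13% in these data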
GASC-1 inh: blocks human GASC-1 demethylase activity. Q9H3R0. inhibition, % at 2.35 µM. GST-JMJD2C(1-420) H3K9me3 demethylation, DELFIA europium. 330,000 tested, 0.069% active;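 active means more than half of a compound's replicate wells show inhibition beyond 50%, single wells judged on their own value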;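 further: signal counts dimethyl H3K9 product captured on neutravidin plate; 0% = median of DMSO wells and 100% = 0.3 times that DMSO median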
NR1D1 modulator: Rev-erb alpha (human) modulation; P20393; Rev-erbα–FITC-DNA binding, fluorescence polarization, 90 min; activity, % at 10 µM; 370,000 tested, 0.79% active; AID 1259318;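 active means activity above about 14%, limit read from the data; passing the limit was not always enough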;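 further: 0% = DMSO wells with 35 nM protein and 100% = DMSO wells with 750 nM protein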
PG9 binder: binds the HIV-1 gp120 antibody PG9; 360,000 tested, 0.43% active; inhibition, % at 6.7 µM; TR-FRET gp120-PG9 antibody binding; AID 624416; in the data active means inhibition above about 8.5%
PP1 inh confirm: confirmation of human PP1 phosphatase inhibitors | shares compounds with PP1 counter | purified PP1alpha, OMFP substrate fluorescence | inhibition, % at 6.7 µM | 1,900 tested, 52% active;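 active means mean PP1 inhibition above a set limit taken from the earlier primary screen, cut at about 15% in these data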
PP5 inh counter: inhibits human PP5 phosphatase in PP1 counter-screen | shares compounds with PP1 counter | purified PP5c, OMFP fluorescence | inhibition, % at 6.7 µM | 1,900 tested, 4% active | AID 2360;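 active means mean PP5 inhibition over triplicate wells above about 9.5% taken from the earlier PP1 screen, limit read from the data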
* hit, by the source's call; . = no result given.

SMILES	PP5 primary	PP1 counter	KLK7 zymogen act	GASC-1 inh	NR1D1 modulator	PG9 binder	PP1 inh confirm	PP5 inh counter
Cc1c(C)c2c(OCC(=O)NCC3CCC(C(=O)O)CC3)cc3c(c2oc1=O)CCC(C)(C)O3 (stereo not drawn)	.	.	5	.	-1	-2	.	.
CCCCN(C)S(=O)(=O)c1ccc(C(=O)Nc2nnc(CSC)o2)cc1	1	24*	1	-2	-2	-1	23*	-2
COc1ccc(CN2C[C@H](COCc3ccccc3)Oc3cccc(Oc4ccc(C(C)C)cc4)c3S2(=O)=O)cc1	.	.	0	.	2	2	.	.
CC1=Nc2nc(N3CCCCC3)c(C#N)c3c4c(nc(c23)N1)N(c1ccc(C(C)C)cc1)C(=O)C4	1	20*	-1	-6	-3	2	16*	-1
N#C/C(=C(/O)c1ccc([N+](=O)[O-])cc1)c1nc2ccccc2[nH]1	1	-3	0	35	-11	0	.	.
C#CCOCCOCCOCCNc1nc(N2CCN(C(=O)CCCCCCCCCCNC(=O)[C@@H](CCSC)n3cc(CCO)nn3)CC2)nc(N2CCN(C(=O)CCCCCCCCCCNC(=O)[C@H]([C@@H](C)CC)n3cc(CCCCCN)nn3)CC2)n1	4	60*	.	10	.	.	53*	3
O=C(NC1CCC1)O[C@H]1CC[C@@]23CCCN2C(=O)CCC[C@H]3C1	.	.	.	.	-2	.	.	.
CC(C)c1ccc(/C=C2\SC(=O)N(CC(=O)NC3C=CS(=O)(=O)C3)C2=O)cc1 (stereo not drawn)	2	28*	-1	11	-4	-1	33*	-3
COC(=O)C1=C(C)N(Cc2cccc(C(F)(F)F)c2)C(=NCc2ccccc2C(F)(F)F)NC1c1ccc(Cl)cc1 (stereo not drawn)	.	.	0	.	2	0	.	.
Cc1ccc(-c2csc3nc[nH]c(=S)c23)cc1	-1	0	-1	-9	6	-1	.	.
O=C1OC(c2ccccc2)c2ccc3ccccc3c21 (stereo not drawn)	4	19*	0	-14	-2	-1	-2	-2
Cc1cc(Br)ccc1NC(=O)C1C2CCC(O2)C1C(=O)O (stereo not drawn)	63*	55*	1	8	9	0	9	16*
O=C(CSc1nnc(-c2ccccc2)n1-c1ccc(Cl)cc1)Nc1ccc(OCc2ccccc2)cc1	.	.	1	.	5	.	.	.
CO[C@H]1C[C@@H](O[C@@H]2/C(C)=C/C[C@@H]3C[C@@H](C[C@]4(CC[C@H](C)[C@@H](C5CCCCC5)O4)O3)OC(=O)[C@@H]3C=C(C)/C(=N/O)[C@H]4OC/C(=C\C=C\[C@@H]2C)[C@]43O)O[C@@H](C)[C@H]1O	.	.	.	.	-2	.	.	.
C[C@H](c1ccccc1)N1C[C@@H](COCc2ccccc2)Oc2cccc(Oc3ccc(F)cc3)c2S1(=O)=O	.	.	0	.	12	-2	.	.
C=CCOc1cccc(C2C(C(=O)c3ccc(C)o3)=C(O)C(=O)N2c2nccs2)c1 (stereo not drawn)	-1	22*	1	-3	3	6	15*	-2
Oc1c(C(Nc2nccs2)c2ccc(C(F)(F)F)cc2)ccc2cccnc12 (stereo not drawn)	.	.	1	19	13	1	.	.
O=C(Cn1c(=O)n(Cc2ccco2)c(=O)c2c3c(sc21)CCCCC3)c1ccccc1	3	25*	.	-3	-23	.	16*	-1
CC(C)c1cc(NCCN2CCOCC2)n2c(nc3ccccc32)c1C#N	.	.	0	.	1	1	.	.
Cn1c(=O)c(C(=O)Nc2ncccc2O)c(O)c2ccccc21	1	28*	-1	-1	0	-3	30*	-5
CCCC(=O)NC(c1ccc(C)cc1)c1ccc2cccnc2c1O (stereo not drawn)	2	23*	.	-2	.	.	18*	-3
CCN(CC)c1ccc2cc(-c3nnc(-c4ccccc4)o3)c(=O)oc2c1	-1	-8	-3	19	18	-3	.	.
Cc1cccc(Nc2nc(-c3ccccn3)cs2)n1	9	64*	1	18	-1	0	53*	2
Cc1ccccc1Nc1c(-c2ccccn2)nc2ccccn12	3	34*	0	-8	2	-2	12	2
CCOC(=O)c1sc(N2C(=O)C(O)=C(C(=O)c3ccc(C)o3)C2c2ccc(OC)c(OC)c2)nc1C (stereo not drawn)	2	37*	0	9	-1	-2	35*	5
SMILES	PP5 primary	PP1 counter	KLK7 zymogen act	GASC-1 inh	NR1D1 modulator	PG9 binder	PP1 inh confirm	PP5 inh counter
Cc1nc2ccc(NC(=O)c3c(Cl)cccc3Cl)cc2c(=O)[nH]1	.	.	0	.	6	.	.	.
N=c1c(C(=O)NCC2CCCO2)cc2c(=O)n3ccccc3nc2n1Cc1ccc(Cl)cc1 (stereo not drawn)	3	-2	-5	-10	2	0	.	.
Cc1cc(C(=O)CN2C(=O)C(=O)N(C3CCCC3)C2=O)c(C)n1CCc1ccc(F)cc1	0	18*	1	.	-3	1	6	-5
COc1ccc(-c2ccc3c(N)c(C(=O)c4cccc(OC)c4)sc3n2)cc1	7	30*	2	18	1	1	26*	-3
O=C(Nc1nc2n(n1)C(c1ccc(Cl)cc1)CC(c1ccc(Cl)cc1)N2)c1ccco1 (stereo not drawn)	4	23*	0	-3	5	2	16*	-2
Cc1ccc2c(c1)C(=O)C(=O)N2CCOc1ccccc1	-1	7	0	-3	-5	0	.	.
COC(=O)[C@]12C[C@H](CC(=O)NCc3cccc4ccccc34)C(=O)N(CCC3=CCCCC3)C1=C[C@H](C1CCCC1)O[C@@H]2C	.	.	0	.	4	.	.	.
COc1cccc(CNC(=O)[C@H]2CCCN2C(=O)[C@H]2CCCN2C(=O)c2cccc(Cl)c2)c1	.	.	1	.	3	1	.	.
O=C(Nc1nc(-c2ccc(F)cc2)cs1)c1ccc(N2C(=O)CCC2=O)cc1	0	1	1	7	4	6	.	.
CC1CCN(S(=O)(=O)c2ccc(C(=O)Nc3nnc(C4CC4)o3)cc2)CC1	2	23*	0	-5	10	0	23*	6
CN(Cc1ccccc1)C(=O)c1cccc(NC(=O)Cc2ccc(NC(=O)C3CCCN(S(=O)(=O)c4cccc([N+](=O)[O-])c4)C3)cc2)c1 (stereo not drawn)	.	.	0	.	0	0	.	.
CC(=O)C1=C(C)N(Cc2ccc(Br)cc2)C(=S)NC1c1ccc(F)cc1 (stereo not drawn)	.	.	0	.	5	1	.	.
COc1ccc(N(C(=O)c2snc(C(N)=O)c2N)C(C(=O)NC2CCCC2)c2cccs2)cc1OC (stereo not drawn)	2	18*	-2	-1	-25	-2	29*	1
Cc1c(C)c2c(c(C)c1OC(=O)CCC(=O)OCCO)CCC(C)(CCCC(C)CCCC(C)CCCC(C)C)O2 (stereo not drawn)	.	.	.	.	3	.	.	.
CCCCC1=CC2=CC(=O)C(C)(OC(=O)CC)C(=O)C2=CN1CCc1c[nH]c2ccccc12 (stereo not drawn)	1	20*	-2	-5	0	-2	3	8

Source: PubChem BioAssay (several laboratories)
